Assay results as given in PubChem BioAssay AID538 (PCMD, 2006).
Out of some 62,000 compounds screened, about 100 (0.16%) were called active. This is one part of a sample in which actives are shown more often than they occur. Unmarked numbers belong to inactive results.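 The calls were made as follows: active = inhibition above 20% in each of the two 10-compound mixture wells holding the compound; inactive = the rest.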

Target: Complement C1s subcomponent (Homo sapiens) (UniProt P09871)
Experiment: human C1s inhibition by compound pools – biochemical, 10-compound mixtures, primary screen (AID 538);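 also: 0% = enzyme wells lacking compound mixture and 100% = no-enzyme blank wells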
Settings: purified C1s, fluorogenic AMC substrate, pooled mixtures; screened at 5 µM (by protocol)

Chain of Complement C1s subcomponent (Homo sapiens) (P09871 16-437 limits assumed): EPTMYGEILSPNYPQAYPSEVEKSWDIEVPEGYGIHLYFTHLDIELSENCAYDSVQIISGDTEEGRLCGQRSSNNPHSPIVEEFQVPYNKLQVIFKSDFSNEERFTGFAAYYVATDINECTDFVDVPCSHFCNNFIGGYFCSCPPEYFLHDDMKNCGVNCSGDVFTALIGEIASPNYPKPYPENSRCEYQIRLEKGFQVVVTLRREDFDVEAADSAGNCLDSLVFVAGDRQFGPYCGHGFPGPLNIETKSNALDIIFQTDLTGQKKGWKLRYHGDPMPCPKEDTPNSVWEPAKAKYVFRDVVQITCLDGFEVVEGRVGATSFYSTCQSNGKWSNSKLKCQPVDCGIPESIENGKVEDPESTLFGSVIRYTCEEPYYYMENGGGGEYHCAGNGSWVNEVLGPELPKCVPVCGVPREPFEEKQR
Chain of Complement C1s subcomponent (Homo sapiens) (P09871 438-688 limits assumed): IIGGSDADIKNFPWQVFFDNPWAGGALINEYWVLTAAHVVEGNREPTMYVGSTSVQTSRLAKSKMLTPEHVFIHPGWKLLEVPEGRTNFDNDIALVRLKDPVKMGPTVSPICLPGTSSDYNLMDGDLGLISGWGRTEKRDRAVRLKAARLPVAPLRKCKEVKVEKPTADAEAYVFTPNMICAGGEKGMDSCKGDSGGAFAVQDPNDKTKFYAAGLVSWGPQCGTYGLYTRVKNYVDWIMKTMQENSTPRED

| SMILES | mean inhibition % of two 10-compound mixtures (stronger effect = higher value) |
| --- | --- |
| O=C(O)C1CC(=O)N(Cc2cccnc2)C1 (configuration not stated) | 5.36% |
| CCCC(C(=O)N1CCOCC1)N1C(=O)C2C3C=CC(C3)C2C1=O (configuration not stated) | -8.34% |
| CCN=C1SC(CC(=O)Nc2ccc(C)cc2)C(=O)N1CC (configuration not stated) | -15% |
| CC(C)OC(=O)c1cc(NC(=O)C2C3CCC(O3)C2C(=O)O)cc(C(=O)OC(C)C)c1 (configuration not stated) | -14.5% |
| Cc1nc(C)c(C(=O)Nc2ccc(C)c(F)c2)o1 | 4.8% |
| CCCn1c(SCC(=O)c2ccc3c(c2)OCCO3)nnc1C(C)C | -7.42% |
| CCCCc1nc2ccccc2c(=O)n1NC(=O)c1c(O)c2cccc3c2n(c1=O)CC3 | 4.25% |
| COc1ccc(N2C(=O)CN=C2Nc2cccc(C)c2C)cc1OC | 13.9% |
| Cn1c(=O)c2[nH]c(NCC3CCCO3)nc2n(-c2ccccc2)c1=O (configuration not stated) | 64.6% (active) |
| COc1ccc(-n2c(SCC(=O)NCc3cccs3)nnc2-c2ccoc2C)cc1 | 1.91% |
| O=S(=O)(/C=C/c1ccccc1)NCCc1ccccn1 | -2.77% |
| CCCC1C(c2ccccc2)C(C#N)(C#N)C2(C#N)CC1(N)NC2=O (configuration not stated) | 13.4% |
| COC(=O)C(C)n1cnc2c(nnn2-c2cccc(Cl)c2)c1=O (configuration not stated) | -40.6% |
| CC(C)c1ccc(OCC(O)Cn2cnc3ccccc32)cc1 (configuration not stated) | -21.9% |
| CCCCCC(=O)Nc1ccc2oc(-c3ccncc3)nc2c1 | -5.25% |
| Cc1ccc(S(=O)(=O)NCC(=O)OCC(=O)N2CCc3ccccc32)cc1 | 5.33% |
| CCCc1cc(=O)n2[nH]c(SCc3ccccc3)nc2n1 | -2.75% |
| O=C(c1ccc2c(c1)OCO2)N1CCNc2ccccc2C1 | 12.4% |
| COCCNC(=O)C(c1ccc(C)o1)N(Cc1ccccc1)C(=O)Cn1nnc2ccccc21 (configuration not stated) | -0.43% |
| CC(CN1CCCCC1)OC(=O)c1ccccc1Cl (configuration not stated) | 2.23% |
| COc1ccc(S(=O)(=O)Nc2c(C)n(C)n(-c3ccccc3)c2=O)cc1 | -40.7% |
| CCc1cc(Br)ccc1NC(=O)C1CCCO1 (configuration not stated) | 4.52% |
| Cc1nnc(NC(=O)CCC(=O)N2CCC(C)CC2)s1 | 4.7% |
| CCOC(=O)Cc1csc(NC(=O)CSc2nc(C)cc(=O)[nH]2)n1 | -2.67% |
| CCCCn1c(SCC(=O)NCC2CCCO2)nc2ccc(N3CCOCC3)cc2c1=O (configuration not stated) | -11% |

| SMILES | mean inhibition % of two 10-compound mixtures (stronger effect = higher value) |
| --- | --- |
| CCOC(=O)CCc1c(C)c2ccc(OCc3nn[nH]n3)c(C)c2oc1=O | -25% |
| O=C(c1cccc(S(=O)(=O)N2CCOCC2)c1)N1CCOCC1 | 13.9% |
| C#CCN1C(=O)C(O)(CC(=O)c2cc(OC)ccc2OC)c2ccccc21 (configuration not stated) | 11.6% |
| Cn1c(/C(C#N)=C2/CCCCCN2)nc2ccccc21 | -6.22% |
| Cc1cccc(OCC(O)Cn2c(=N)n(CCN3CCOCC3)c3ccccc32)c1 (configuration not stated) | 3.52% |
| Cc1ccccc1C(=O)NCCN=C1NS(=O)(=O)c2ccccc21 | -24.8% |
| CCOC(=O)c1nnn(-c2nc(OC)nc(N(C)C)n2)c1-c1ccccc1 | -30.1% |
| CCC/C(O)=C1\C(=O)CC(C)(C)CC1=Nc1ccccc1OC | 9.67% |
| Cc1ccc2c(c1)c1ncn(CCC3=CCCCC3)c(=O)c1n2C | 2.97% |
| CCOc1ccc(-c2nnn(CC(=O)N3CCN(c4ccc(F)cc4)CC3)n2)cc1OCC | -19.4% |
| CCOC(=O)C1Cn2c(nc3c(c2=O)C(C)(CC)Cc2ccccc2-3)S1 (configuration not stated) | -5.78% |
| CCOC(=O)C(CCOc1cccc(CC)c1)C(=O)OCC | -10.1% |
| CN1CCCc2cc(C#N)c(=O)[nH]c21 | -74.4% |
| O=c1[nH]nc(CSCc2ccccc2Cl)[nH]1 | -7.92% |
| Cc1ccc(S(=O)(=O)n2nc(OC(=O)C(C)(C)C)cc2N)cc1 | -80.6% |
| Cc1ccc(NC(=O)N2CCC(C(=O)NCc3ccc(F)cc3)CC2)cc1 | 26.6% |
| Cc1nc(C)c(C(=O)Nc2cccc(C)c2C)o1 | 22% (active) |
| N#Cc1cccc(CSc2nnc(CCCO)n2-c2ccccc2)c1 | -5.26% |
| COc1ccccc1N(C(=O)Cn1nnc2ccccc21)C(C(=O)NCc1ccco1)c1ccc(C)o1 (configuration not stated) | 8.72% |
| CCOC(=O)n1c(SCC(=O)N(CC)CC)nc2ccccc21 | 12.2% |
| CSc1cccc(NC(=O)C2CCCN2S(=O)(=O)c2ccc3c(c2)CCC(=O)N3)c1 (configuration not stated) | -3.33% |
| O=C1CCCC(O)=C1C=NCCc1ccccc1 | 50.4% (active) |
| C=CCn1c(SCC(=O)NC23CC4CC(CC(C4)C2)C3)nc(O)cc1=O | -25.2% |
| Cc1ncn(C23CC4CC(CC(O)(C4)C2)C3)n1 | 0.845% |
| COc1ccccc1NC1=NC2(CCCC2)N=C(N)N1 | -18.3% |

| SMILES | mean inhibition % of two 10-compound mixtures (stronger effect = higher value) |
| --- | --- |
| CC1CCc2c(sc(NC(=O)c3ccc(Cn4cc(Br)cn4)o3)c2C(N)=O)C1 (configuration not stated) | -5.95% |
| O=C1CC(c2cccc(Br)c2)C2=C(CCCC2=O)N1 (configuration not stated) | 17.2% |
| Cc1nn(-c2ccccc2)c2[nH]c(C(F)(F)F)cc(=O)c12 | 1.25% |
| CCC(=O)Nc1cccc(NC(=O)CSc2nnnn2C2CCCC2)c1 | 2.81% |
| COC(=O)c1ccc(Oc2nc(NC(C)C)nc(SC)n2)cc1 | -1.35% |
| O=C(O)COc1nsnc1N1CCOCC1 | -1.36% |
| O=C(Nc1ccc(Cl)cn1)Nc1cccs1 | 7.83% |
| CC(C)(C)C(=O)CCN1C(=O)C2(OCCO2)c2ccccc21 | 10.6% |
| O=C(OC1CCOC1=O)c1ccc(-c2nc3ccccc3s2)s1 (configuration not stated) | 3.37% |
| O=C(CCc1ccccc1)Nc1ccc(NC(=O)C2CC2)nc1 | 3.19% |
| c1cc(-c2nn[nH]n2)ccc1CN1CCCCC1 | 14.2% |
| O=C(CCS(=O)(=O)c1cccc2nonc12)NCCc1ccccc1Cl | -46.5% |
| O=S(=O)(CCc1nc2ccccc2o1)c1ccc(Cl)cc1 | 1.62% |
| CCn1c(-c2cc(OC)ccc2OC)csc1=Nc1c(C)n(C)n(-c2ccccc2)c1=O | 11.4% |
| Cc1occc1C(=O)N1CCCc2ccccc21 | -1.12% |
| CCCOC(=O)C1=C(C)NC2=C(C(=O)C(C(=O)OC)C(C)C2)C1c1ccc(N(C)C)cc1 (configuration not stated) | -5.72% |
| Cc1ccc(C)c(N2CCN(C(=O)CCc3nc4ccccc4[nH]3)CC2)c1 | 1.21% |
| CC(C)Nc1nc(N(c2ccccc2)c2ccccc2)nc(-n2ccnc2)n1 | 9.18% |
| COc1cccc(C(=O)Nc2c3c(nn2-c2cccc(C)c2C)CS(=O)(=O)C3)c1OC | -0.81% |
| Cc1cc(NC(=O)COn2nnc3ccccc32)no1 | 0.88% |
| COC(=O)C(C)Sc1ccc2nnc(-c3cccc(F)c3)n2n1 (configuration not stated) | -5.87% |
| CC(C)(C)NC(=O)C(c1ccco1)N(Cc1ccc2c(c1)OCO2)C(=O)Cn1nnc2ccccc21 (configuration not stated) | 22% (active) |
| CCOC(=O)c1[nH]c2ccc(C)cc2c1N=C(C)N(C)C | -3.15% |
| COC(=O)c1cccc(NC(=O)CN2CCC(NC(=O)c3cc(OC)c(OC)c(OC)c3)CC2)c1 | -69.7% |
| O=C(C1=C(O)C(=O)N(Cc2ccccc2)C1c1cccnc1)c1ccco1 (configuration not stated) | 3.85% |

| SMILES | mean inhibition % of two 10-compound mixtures (stronger effect = higher value) |
| --- | --- |
| COc1ccccc1-c1cc(C(=O)NCCCn2ccnc2)no1 | 9.65% |
| COc1ccc(S(=O)(=O)N(C)CC(=O)Nc2ccc3c(c2)OCCO3)cc1OC | 3.88% |
| Cc1cc(C)cc(NC(=O)N2CCC(NC(=O)c3ccc(F)cc3)CC2)c1 | 3.5% |
| CC(NC(=O)c1cc(-c2ccccc2)on1)c1ccccc1 (configuration not stated) | -25.3% |
| CN1CCN(C(=O)c2ccc(NS(=O)(=O)c3ccccc3)cc2)CC1 | 9.96% |
| CC(=O)Nc1ccc(NC(=O)CN2CCCC(C)C2)c(Cl)c1 (configuration not stated) | 8.18% |
| CS(=O)(=O)N(C(=O)NC(=O)NC1CCS(=O)(=O)C1)C1CCCCC1 (configuration not stated) | -74.3% |
| COc1nc(OC)nc(N(C)CCO)n1 | -12.5% |
| COc1ccc(-n2c(SCC(=O)Nc3ccc4c(c3)OCO4)nnc2C(C)N2CCCCC2)cc1 (configuration not stated) | -12.3% |
| Cc1cc(N2C(=O)C(=O)/C(=C(/O)c3ccc(Cl)cc3)C2c2cccc(Br)c2)no1 (configuration not stated) | 11.8% |
| COCc1nc2ccccc2n1Cc1ccccc1Br | -10.1% |
| CCOC(=O)CN(C(=O)CN1CCOCC1)c1ccc(Br)cc1 | 1.94% |
| C=CCn1c(CC(=O)Nc2cccc(OC)c2)nnc1SCC(=O)NC1CCCCC1 | -2.35% |
| COc1cccc(OCC(=O)Nc2ccccc2C(N)=O)c1 | 16.6% |
| CCOc1ccccc1C1CC(c2ccccc2)Nc2nc(N)nn21 (configuration not stated) | -0.62% |
| CCn1ncc(C2=NOC(C(=O)Nc3ccccc3C(=O)OC)C2)c1C (configuration not stated) | 1.96% |
| Cc1cc(C)c(C#N)c(SCc2ccccc2C(=O)O)n1 | -0.765% |
| O=C(NCc1ccco1)c1sc2cccc(F)c2c1Cl | 3.97% |
| CN(C)CCCNc1c2c(c(C#N)c3nc4ccccc4n13)CCC2 | 11.8% |
| Cc1ccc2c(c1)NCC(C(=O)NC1CCC(C)CC1)O2 (configuration not stated) | -7.38% |
| C=C(C)COc1ccc(-c2n[nH]c(C)c2-c2ccccc2OC)c(O)c1 | 15.7% |
| Cc1nc2ccccc2c2oc(C(=O)NCC3CCCO3)cc12 (configuration not stated) | -97.9% |
